Common to all, as to test: DAPPL (digital affinity profiling via proximity ligation, sequencing); 10 mM Tris-HCl pH 7.5, 50 mM NaCl, 1 mM DTT, 4% glycerol, room temperature, 30 min; GST-TFs on glutathione beads, 16-mer random dsDNA library, 0.1% formaldehyde crosslink after washing; high values mean tight binding
What all share (conditions): protein: recombinant; tags: N-terminal GST; dsDNA, one strand shown

The target in experiment [1] is T1, FLI1 (Homo sapiens, UniProt Q01543 1-452).
T1 sequence: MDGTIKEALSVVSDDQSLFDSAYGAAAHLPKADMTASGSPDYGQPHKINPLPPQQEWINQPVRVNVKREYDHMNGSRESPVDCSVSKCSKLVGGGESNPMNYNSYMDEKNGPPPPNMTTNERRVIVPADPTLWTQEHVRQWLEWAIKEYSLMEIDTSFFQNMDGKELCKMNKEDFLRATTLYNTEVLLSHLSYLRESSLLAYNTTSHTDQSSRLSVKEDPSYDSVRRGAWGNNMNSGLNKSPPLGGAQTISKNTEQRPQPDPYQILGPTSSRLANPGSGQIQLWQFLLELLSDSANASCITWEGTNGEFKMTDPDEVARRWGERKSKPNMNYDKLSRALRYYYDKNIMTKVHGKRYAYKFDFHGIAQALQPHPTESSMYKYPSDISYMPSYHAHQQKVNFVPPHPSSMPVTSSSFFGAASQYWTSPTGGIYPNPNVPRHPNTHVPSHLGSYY
The essentials:
(§1)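 Sequencing on an Illumina NextSeq500 followed washing, crosslinking with 0.1% formaldehyde, proximity ligation (BsaI/T4 ligase, 1 h, 37 °C) and PCR amplification of pools that had been incubated for 30 min at room temperature with 200 nmole of a random double-stranded 16-mer DNA library in Tris/NaCl/DTT/glycerol buffer. Each pool held DNA-barcoded human transcription factors, expressed in yeast as GST fusions and captured on glutathione beads, plus a tag-only sample. Binding signal is a hexamer's read frequency for a factor divided by its frequency in the tag-only sample.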

Experiment [2] concerns the target T2, ELK1 (Homo sapiens, UniProt P19419 1-428).
T2 sequence: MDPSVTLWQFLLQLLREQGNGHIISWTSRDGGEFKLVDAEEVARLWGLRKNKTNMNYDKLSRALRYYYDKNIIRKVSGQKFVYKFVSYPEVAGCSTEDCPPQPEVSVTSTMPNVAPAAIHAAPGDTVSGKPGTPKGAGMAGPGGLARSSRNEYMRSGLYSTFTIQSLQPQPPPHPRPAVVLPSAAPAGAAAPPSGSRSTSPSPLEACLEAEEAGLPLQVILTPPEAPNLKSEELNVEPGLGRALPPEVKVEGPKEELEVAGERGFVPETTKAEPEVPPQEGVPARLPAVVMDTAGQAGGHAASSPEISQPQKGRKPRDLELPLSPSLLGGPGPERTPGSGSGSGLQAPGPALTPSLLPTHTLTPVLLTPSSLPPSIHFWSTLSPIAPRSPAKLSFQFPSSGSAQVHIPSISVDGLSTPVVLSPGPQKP
The essentials:
as §1

For experiment [3], the target named is T3, GABPA (Homo sapiens, UniProt Q06546 1-454).
T3 sequence: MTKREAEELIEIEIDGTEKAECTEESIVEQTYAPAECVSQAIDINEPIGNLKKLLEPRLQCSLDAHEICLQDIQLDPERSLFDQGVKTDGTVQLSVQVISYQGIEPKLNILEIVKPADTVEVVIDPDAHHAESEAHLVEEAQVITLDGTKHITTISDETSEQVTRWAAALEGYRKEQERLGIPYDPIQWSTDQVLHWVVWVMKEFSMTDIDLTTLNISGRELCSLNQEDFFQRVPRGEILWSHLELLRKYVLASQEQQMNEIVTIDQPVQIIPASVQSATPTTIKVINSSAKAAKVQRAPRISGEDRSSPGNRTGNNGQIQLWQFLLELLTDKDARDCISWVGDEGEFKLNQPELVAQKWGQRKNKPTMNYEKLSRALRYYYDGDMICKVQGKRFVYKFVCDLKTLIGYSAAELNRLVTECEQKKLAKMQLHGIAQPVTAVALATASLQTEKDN
In outline: as §1

The target of experiment [4] is T4, ERG (Homo sapiens, UniProt P11308 1-479).
T4 sequence: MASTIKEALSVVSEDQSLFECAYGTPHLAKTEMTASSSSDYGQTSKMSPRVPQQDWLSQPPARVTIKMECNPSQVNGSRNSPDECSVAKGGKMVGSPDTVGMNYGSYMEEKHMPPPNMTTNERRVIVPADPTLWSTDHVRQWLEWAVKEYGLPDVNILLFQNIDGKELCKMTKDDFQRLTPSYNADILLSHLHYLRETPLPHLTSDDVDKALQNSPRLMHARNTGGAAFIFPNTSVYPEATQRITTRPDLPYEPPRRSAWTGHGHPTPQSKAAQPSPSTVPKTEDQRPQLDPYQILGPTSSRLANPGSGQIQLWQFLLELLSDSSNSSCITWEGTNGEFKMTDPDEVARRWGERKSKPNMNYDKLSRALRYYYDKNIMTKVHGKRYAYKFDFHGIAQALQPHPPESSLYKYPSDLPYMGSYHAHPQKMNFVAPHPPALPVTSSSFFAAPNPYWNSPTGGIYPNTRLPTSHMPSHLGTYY
The essentials:
as §1

The target in experiment [5] is ELF1 (Homo sapiens, UniProt P32519 1-619). The essentials:
as §1

In experiment [6] the target is T5, EHF (Homo sapiens, UniProt Q9NZC4 1-300).
T5 sequence: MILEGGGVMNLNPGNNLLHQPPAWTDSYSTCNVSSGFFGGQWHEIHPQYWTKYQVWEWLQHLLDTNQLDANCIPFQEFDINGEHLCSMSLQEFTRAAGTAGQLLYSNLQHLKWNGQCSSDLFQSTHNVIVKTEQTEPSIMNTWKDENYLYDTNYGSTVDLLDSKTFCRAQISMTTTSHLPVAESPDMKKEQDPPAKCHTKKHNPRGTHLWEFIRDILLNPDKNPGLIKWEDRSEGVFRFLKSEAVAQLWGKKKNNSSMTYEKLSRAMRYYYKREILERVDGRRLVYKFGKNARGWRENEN
The essentials: as §1

The target in experiment [7] is SPI1 (Homo sapiens, UniProt P17947 1-270). In outline:
as §1

In experiment [8] the target is SPIB (Homo sapiens, UniProt Q01892 1-262). In outline: as §1
Chain of SPIB (Q01892 whole entry): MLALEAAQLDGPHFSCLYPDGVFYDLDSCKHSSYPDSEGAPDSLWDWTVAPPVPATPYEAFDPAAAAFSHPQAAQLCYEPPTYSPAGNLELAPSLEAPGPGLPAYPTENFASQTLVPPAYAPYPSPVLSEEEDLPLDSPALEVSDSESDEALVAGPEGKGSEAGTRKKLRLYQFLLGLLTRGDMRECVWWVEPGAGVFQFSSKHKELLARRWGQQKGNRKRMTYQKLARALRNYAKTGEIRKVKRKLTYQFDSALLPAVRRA
In experiment [9] the target is T6, ELK3 (Homo sapiens, UniProt P41970 1-407).
T6 sequence: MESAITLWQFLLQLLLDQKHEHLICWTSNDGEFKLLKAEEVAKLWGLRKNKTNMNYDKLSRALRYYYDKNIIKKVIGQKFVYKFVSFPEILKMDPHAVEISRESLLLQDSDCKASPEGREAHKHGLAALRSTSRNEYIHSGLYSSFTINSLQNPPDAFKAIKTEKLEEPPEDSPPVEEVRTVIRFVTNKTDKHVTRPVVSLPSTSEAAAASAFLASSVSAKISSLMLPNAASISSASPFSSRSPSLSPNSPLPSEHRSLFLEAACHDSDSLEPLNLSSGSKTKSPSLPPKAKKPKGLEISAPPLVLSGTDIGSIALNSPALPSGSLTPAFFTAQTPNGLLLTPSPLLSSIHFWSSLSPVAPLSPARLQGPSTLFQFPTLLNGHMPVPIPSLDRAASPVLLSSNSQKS
The essentials:
as §1

Experiment [10] concerns the target T7, FEV (Homo sapiens, UniProt Q99581 1-238).
T7 sequence: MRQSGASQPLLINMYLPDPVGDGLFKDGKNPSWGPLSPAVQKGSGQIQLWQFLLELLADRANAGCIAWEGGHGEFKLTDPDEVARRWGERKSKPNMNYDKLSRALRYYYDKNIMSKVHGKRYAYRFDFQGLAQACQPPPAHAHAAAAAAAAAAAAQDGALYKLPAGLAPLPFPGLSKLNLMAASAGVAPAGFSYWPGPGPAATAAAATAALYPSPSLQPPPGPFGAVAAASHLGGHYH
In outline: as §1

Experiment [11] deals with ETV5 (Homo sapiens, UniProt P41161 1-510). In outline:
as §1

Experiment [12] has as its target T8, SPIC (Homo sapiens, UniProt Q8N5J4 1-248).
T8 sequence: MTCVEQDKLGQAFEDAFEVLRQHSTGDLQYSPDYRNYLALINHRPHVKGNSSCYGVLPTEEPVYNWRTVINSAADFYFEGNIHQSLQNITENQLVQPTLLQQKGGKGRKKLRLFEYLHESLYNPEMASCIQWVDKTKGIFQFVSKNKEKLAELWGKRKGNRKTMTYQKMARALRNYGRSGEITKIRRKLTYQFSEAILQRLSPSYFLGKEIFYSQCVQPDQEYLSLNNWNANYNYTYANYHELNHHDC
In outline: as §1

In experiment [13] the target is ELF4 (Homo sapiens, UniProt Q99607 1-663). In outline:
as §1

The target in experiment [14] is T9, ELK4 (Homo sapiens, UniProt P28324-2 1-405).
T9 sequence: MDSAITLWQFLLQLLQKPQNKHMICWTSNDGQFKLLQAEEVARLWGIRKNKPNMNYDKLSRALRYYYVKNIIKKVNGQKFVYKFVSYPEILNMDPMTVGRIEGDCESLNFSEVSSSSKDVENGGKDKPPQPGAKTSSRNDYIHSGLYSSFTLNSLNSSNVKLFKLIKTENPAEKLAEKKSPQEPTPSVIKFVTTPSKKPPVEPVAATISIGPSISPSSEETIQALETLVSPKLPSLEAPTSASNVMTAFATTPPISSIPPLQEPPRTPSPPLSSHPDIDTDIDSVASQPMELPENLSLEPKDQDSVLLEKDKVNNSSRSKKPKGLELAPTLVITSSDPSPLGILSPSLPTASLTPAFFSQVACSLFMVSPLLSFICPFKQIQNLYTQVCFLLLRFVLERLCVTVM
The essentials: as §1

Experiment [15] deals with T10, ETV2 (Homo sapiens, UniProt O00321 1-342).
T10 sequence: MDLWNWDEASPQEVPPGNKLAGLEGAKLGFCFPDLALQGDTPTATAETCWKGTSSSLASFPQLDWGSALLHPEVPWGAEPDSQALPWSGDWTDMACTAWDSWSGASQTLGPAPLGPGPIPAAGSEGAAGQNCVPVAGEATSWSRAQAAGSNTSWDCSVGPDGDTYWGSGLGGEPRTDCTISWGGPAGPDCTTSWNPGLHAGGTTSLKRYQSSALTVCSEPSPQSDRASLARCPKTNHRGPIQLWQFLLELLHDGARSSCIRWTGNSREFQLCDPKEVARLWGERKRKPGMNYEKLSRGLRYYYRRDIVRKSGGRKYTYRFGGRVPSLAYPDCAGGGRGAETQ
In outline:
as §1

Experiment [16] addresses T11, ELF3 (Homo sapiens, UniProt P78545 1-371).
T11 sequence: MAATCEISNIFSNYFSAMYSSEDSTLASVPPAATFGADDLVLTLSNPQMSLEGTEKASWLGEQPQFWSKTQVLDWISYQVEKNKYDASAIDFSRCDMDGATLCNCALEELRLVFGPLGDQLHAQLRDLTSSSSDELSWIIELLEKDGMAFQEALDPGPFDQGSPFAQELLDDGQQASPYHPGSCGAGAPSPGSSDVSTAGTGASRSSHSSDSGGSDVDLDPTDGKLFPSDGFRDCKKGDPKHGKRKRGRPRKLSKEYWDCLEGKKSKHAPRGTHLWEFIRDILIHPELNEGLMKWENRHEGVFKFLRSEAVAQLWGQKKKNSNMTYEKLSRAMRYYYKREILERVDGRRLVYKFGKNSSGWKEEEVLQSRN
In outline: as §1

Experiment [17] deals with ETV1 (Homo sapiens, UniProt P50549 1-477). The essentials: as §1
Chain of ETV1 (P50549 whole entry): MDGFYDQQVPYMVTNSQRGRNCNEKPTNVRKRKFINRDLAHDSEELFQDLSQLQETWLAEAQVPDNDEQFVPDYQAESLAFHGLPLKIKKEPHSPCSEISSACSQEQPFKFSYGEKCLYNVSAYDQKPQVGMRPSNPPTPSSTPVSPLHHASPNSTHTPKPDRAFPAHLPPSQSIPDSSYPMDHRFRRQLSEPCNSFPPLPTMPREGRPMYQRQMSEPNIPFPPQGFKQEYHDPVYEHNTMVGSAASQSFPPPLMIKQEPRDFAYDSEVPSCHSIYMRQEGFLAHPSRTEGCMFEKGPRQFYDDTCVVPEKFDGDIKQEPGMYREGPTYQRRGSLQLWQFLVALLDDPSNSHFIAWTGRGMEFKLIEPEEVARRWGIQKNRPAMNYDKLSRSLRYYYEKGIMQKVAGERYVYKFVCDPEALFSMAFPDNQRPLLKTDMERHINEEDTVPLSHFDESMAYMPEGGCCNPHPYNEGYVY

This note sets out measurements from PMC7862700, “An all-to-all approach to the identification of sequence-specific readers for epigenetic DNA modifications on cytosine”.

Chain of ELF1 (P32519 whole entry): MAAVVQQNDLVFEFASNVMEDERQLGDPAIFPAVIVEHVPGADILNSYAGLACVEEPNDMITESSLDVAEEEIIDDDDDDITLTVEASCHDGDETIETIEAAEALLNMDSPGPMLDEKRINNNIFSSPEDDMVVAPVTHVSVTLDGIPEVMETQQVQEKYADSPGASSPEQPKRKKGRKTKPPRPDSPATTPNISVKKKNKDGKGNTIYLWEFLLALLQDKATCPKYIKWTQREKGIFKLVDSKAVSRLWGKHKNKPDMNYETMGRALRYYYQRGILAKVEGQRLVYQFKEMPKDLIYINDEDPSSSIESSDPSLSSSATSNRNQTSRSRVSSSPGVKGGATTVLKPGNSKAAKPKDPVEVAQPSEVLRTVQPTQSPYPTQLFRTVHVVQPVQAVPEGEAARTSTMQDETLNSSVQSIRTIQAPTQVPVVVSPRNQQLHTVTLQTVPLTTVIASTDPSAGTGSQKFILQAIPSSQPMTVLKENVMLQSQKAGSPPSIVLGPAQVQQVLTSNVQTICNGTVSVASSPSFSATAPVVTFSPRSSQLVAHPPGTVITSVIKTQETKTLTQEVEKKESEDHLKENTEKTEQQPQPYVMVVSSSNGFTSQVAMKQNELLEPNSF
Chain of ETV5 (P41161 whole entry): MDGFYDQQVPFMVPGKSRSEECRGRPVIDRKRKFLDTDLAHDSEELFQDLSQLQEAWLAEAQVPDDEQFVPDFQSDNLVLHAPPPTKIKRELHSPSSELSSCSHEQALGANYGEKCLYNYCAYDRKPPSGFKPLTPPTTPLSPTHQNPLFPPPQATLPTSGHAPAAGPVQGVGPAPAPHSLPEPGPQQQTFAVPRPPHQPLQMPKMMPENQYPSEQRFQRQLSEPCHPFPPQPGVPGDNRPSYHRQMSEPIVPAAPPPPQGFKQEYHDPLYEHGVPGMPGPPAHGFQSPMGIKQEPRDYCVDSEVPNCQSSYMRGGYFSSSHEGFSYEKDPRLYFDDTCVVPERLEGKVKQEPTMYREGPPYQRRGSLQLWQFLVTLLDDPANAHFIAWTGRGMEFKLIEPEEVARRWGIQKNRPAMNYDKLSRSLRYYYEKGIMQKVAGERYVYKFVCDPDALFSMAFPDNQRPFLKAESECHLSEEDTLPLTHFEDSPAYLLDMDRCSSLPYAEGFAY
Chain of ELF4 (Q99607 whole entry): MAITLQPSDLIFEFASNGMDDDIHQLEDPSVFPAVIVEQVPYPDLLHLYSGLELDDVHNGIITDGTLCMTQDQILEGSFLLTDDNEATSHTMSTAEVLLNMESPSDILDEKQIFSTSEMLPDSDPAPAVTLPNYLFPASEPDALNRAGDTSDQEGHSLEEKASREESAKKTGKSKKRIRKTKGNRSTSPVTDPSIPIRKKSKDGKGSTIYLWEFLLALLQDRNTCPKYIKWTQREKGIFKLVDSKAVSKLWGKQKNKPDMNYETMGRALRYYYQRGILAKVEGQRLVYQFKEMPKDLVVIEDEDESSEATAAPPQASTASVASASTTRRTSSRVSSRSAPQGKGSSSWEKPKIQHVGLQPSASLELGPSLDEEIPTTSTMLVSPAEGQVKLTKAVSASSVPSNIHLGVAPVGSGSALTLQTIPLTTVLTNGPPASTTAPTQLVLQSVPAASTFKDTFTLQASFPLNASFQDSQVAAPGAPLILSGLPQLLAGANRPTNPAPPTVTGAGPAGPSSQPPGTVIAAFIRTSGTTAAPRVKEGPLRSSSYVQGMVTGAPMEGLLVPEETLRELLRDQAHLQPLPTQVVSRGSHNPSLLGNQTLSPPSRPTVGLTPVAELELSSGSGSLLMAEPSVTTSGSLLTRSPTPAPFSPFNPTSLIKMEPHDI

In the case of CCTGCC, the binding signal was 1.17 fold enrichment (6-mer frequency, TF over GST control) in [1]; 1.34 fold enrichment (6-mer frequency, TF over GST control) in experiment [2]; 1.25 fold enrichment (6-mer frequency, TF over GST control) in experiment [3]; 1.3 fold enrichment (6-mer frequency, TF over GST control) in experiment [4]; 1.31 fold enrichment (6-mer frequency, TF over GST control) in experiment [5]; 1.39 fold enrichment (6-mer frequency, TF over GST control) in experiment [6]. Also, the binding signal was 1.28 fold enrichment (6-mer frequency, TF over GST control) in experiment [7]; 1.43 fold enrichment (6-mer frequency, TF over GST control) in experiment [8]; 1.13 fold enrichment (6-mer frequency, TF over GST control) in experiment [9]; 1.33 fold enrichment (6-mer frequency, TF over GST control) in experiment [10]; 1.34 fold enrichment (6-mer frequency, TF over GST control) in [11]; 1.28 fold enrichment (6-mer frequency, TF over GST control) in [12]. For the same sequence, the binding signal is 1.28 fold enrichment (6-mer frequency, TF over GST control) in experiment [13]; 1.14 fold enrichment (6-mer frequency, TF over GST control) in experiment [14]; 1.26 fold enrichment (6-mer frequency, TF over GST control) in experiment [15]; 1.27 fold enrichment (6-mer frequency, TF over GST control) in experiment [16]; 1.26 fold enrichment (6-mer frequency, TF over GST control) in experiment [17].

Consider CCGGGT, for which the binding signal is 1.2 fold enrichment (6-mer frequency, TF over GST control) in experiment [1]; 1.06 fold enrichment (6-mer frequency, TF over GST control) in experiment [2]; 1.01 fold enrichment (6-mer frequency, TF over GST control) in [3]; 1.12 fold enrichment (6-mer frequency, TF over GST control) in experiment [4]; 1.13 fold enrichment (6-mer frequency, TF over GST control) in experiment [5]; 1.17 fold enrichment (6-mer frequency, TF over GST control) in experiment [6]. The binding signal was 1.01 fold enrichment (6-mer frequency, TF over GST control) in [7]; 1.16 fold enrichment (6-mer frequency, TF over GST control) in [8]; 1.02 fold enrichment (6-mer frequency, TF over GST control) in experiment [10]; 1.26 fold enrichment (6-mer frequency, TF over GST control) in experiment [11]; 1.19 fold enrichment (6-mer frequency, TF over GST control) in experiment [12]; 1.15 fold enrichment (6-mer frequency, TF over GST control) in experiment [13]. Further, the binding signal in [14] was 1.09 fold enrichment (6-mer frequency, TF over GST control); in [15], 1.15 fold enrichment (6-mer frequency, TF over GST control); in [16], 1.12 fold enrichment (6-mer frequency, TF over GST control); in experiment [17], 1.17 fold enrichment (6-mer frequency, TF over GST control).
